Shiga toxin inh: blocks Shiga toxin action in Vero cells | Vero cells, Shiga toxin protein synthesis inhibition reporter | inhibition, % at 38.7 µM | 9.2% of 290,000 active | AID 2315; in the data active = inhibition mostly above about 28%, no sharp cut-off; inactive = mostly below about 43%; also: 0% is about no effect
AMA1-RON2 inh: disrupts binding of P. falciparum AMA1 to RON2; AlphaScreen AMA1-biotinylated RON2 peptide binding; Potency, µM (titrated, usually from 58.2 µM), for inactives: at the highest dose activity change, negative = inhibition, most hits filed as inhibitors; 0.2% of 360,000 active;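 also: potency is read from the fitted curve at half-maximal effect; 0% = vehicle wells and -100% = peptide control; nearly all actives have a fitted effect of over 45% in size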
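AMA1 (3D7) with his tag at 25 nM final met compounds first, then biotinylated RON2 peptide at 25 nM; detection used donor plus acceptor beads, 10 µg/mL apiece, read by AlphaScreen after 30 min at room temperature.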
Cycloheximide cs: counter-screen for Shiga toxin inhibitors: cycloheximide protein synthesis inhibition | cell reporter, cycloheximide protein synthesis inhibition counterscreen | max response, % | 12% of 300,000 active; in the data active = max response mostly above about 13%, no sharp cut-off; inactive = mostly below about 14%; also: read at 38.3 µM for the half of the compounds with a filed dose; 0% is about no effect
AmpC detergent: blocks E. coli AmpC beta-lactamase in detergent assay. P00811. AmpC hydrolysis of nitrocefin, absorbance 480 nm, 0.01% Triton. Potency, µM (highest dose often 114 µM), for the others: at the highest dose activity change, negative = inhibition, usual class: inhibitors. 0.041% of 370,000 active. AID 485294;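 also: potency is read from the fitted curve at half-maximal effect; 0% = no-compound wells and -100% = no-enzyme wells; nearly all actives have a fitted effect of over 25% in size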
Target sequence (P00811 whole entry, looked up): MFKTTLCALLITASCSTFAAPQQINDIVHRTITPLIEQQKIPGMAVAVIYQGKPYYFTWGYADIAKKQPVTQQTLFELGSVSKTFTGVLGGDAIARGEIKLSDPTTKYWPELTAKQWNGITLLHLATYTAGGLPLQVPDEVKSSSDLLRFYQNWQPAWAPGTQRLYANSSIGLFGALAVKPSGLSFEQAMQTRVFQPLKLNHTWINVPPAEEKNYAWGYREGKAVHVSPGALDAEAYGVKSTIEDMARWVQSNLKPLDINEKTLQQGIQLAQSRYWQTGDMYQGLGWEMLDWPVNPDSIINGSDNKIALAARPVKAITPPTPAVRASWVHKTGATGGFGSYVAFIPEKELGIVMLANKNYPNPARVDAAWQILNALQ
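AmpC (5.3 nM in the dispensed reagent) in 20 mM phosphate pH 7.0 with 0.01% (detergent screen) or 0.0001% Triton X-100 was preincubated with compounds for 15 min at room temperature. Nitrocefin was then added from an 800 uM solution, and hydrolysis was followed at 480 nm.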
AmpC inh no detg: inhibitors of E. coli AmpC beta-lactamase without detergent. P00811. AmpC nitrocefin hydrolysis, absorbance 480 nm, 0.0001% Triton. Potency, µM (highest dose often 57.1 µM), inactives show at the top dose activity change, negative = inhibition, usual class: inhibitors. 0.52% of 330,000 active. AID 485341;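 also: potency is read from the fitted curve at half-maximal effect; plate controls were no compound for no effect and no enzyme for full effect; nearly all actives have a fitted effect of over 20% in size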
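AmpC (5.3 nM in the dispensed reagent) in 20 mM phosphate pH 7.0 with 0.01% (detergent screen) or 0.0001% Triton X-100 was preincubated with compounds for 15 min at room temperature. Nitrocefin was then added from an 800 uM solution, and hydrolysis was followed at 480 nm.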
SARS PLpro yeast: SARS-CoV PLP inhibition in yeast; S. cerevisiae expressing SARS-CoV PLpro, growth rescue; Potency, µM (highest dose often 32.9 µM), without a hit: at the top dose activity, positive = growth rescue, hits mostly activators; 0.19% of 330,000 active; calls by dose curve; also: potency is read from the fitted curve at half-maximal effect; 0% is about no effect; nearly all actives have a fitted effect of over 55% in size
An asterisk follows results filed as active; ? = inconclusive; · = not tested or not shown; [ ] = another dose, or the depositor's remark. The sample as a whole holds a higher share of hits than the screen did. Unless noted, calls follow the shape of the dose curve; as a rule, active = well fitted curve in the direction sought with a large enough effect; inconclusive = small, poorly fitted or top-dose-only effect, or another doubt; inactive = no such curve, though single readings can be large; an effect the other way counts as inactive or inconclusive.

SMILES	Shiga toxin inh	AMA1-RON2 inh	Cycloheximide cs	AmpC detergent	AmpC inh no detg	SARS PLpro yeast
COc1ccc(C(C)=O)cc1Cn1nnc(-c2ccccc2Br)n1	3.0	-1.4%	0.9	-2.9%	-6.7%	0.5%
Cc1nc2scc(-c3ccccc3)c2c(=O)n1N=C1C=CC(=O)C=C1	48.7*	-14.7%	25.1*	-0.6%	27.7%	-2.0%
O=C1C2CC=CCC2C(=O)N1Cc1nnc(-c2ccccc2Br)o1 (stereo not given)	67.7*	0.7%	26.1*	-0.5%	-21.8%	-1.3%
COc1ccccc1OCC(=O)Nc1nnc(-c2ccco2)s1	35.3	5.5%	47.1*	-12.2%	-9.5%	11.1%
[O-]/[N+](=C\c1ccco1)c1ccc(Cl)cc1	82.3*	-8.0%	61.2*	-14.3%	-19.4%	-12.8%
Cc1ccccc1-n1c(-c2csc(C)c2C)n[nH]c1=S	45.7*	39.4%	16.6*	?	22.4µM*	23.1%
COc1ccc(OC)c(C2N=C(N)Nc3nc4ccccc4n32)c1 (stereo not given)	·	·	·	-3.4%	·	·
CN(C(=O)c1ccc2c(c1)OCO2)C1CCCCC1	35.7*	5.0%	42.2*	-2.6%	-2.7%	20.7%
CCCn1nnc(NC(=O)c2cccc(OCC(C)C)c2)n1	71.1*	-13.6%	39.1*	-9.8%	-10.0%	-14.5%
Cc1ccnc(N2C(=O)c3ccccc3C2O)c1 (stereo not given)	41.9	0.0%	38.8*	?	-10.4%	-7.5%
COc1ccc(-c2csc(N3CCC(c4ccccc4)C3)n2)cc1 (stereo not given)	12.8	-9.6%	11.3	0.0%	-29.1%	-2.0%
COC(=O)c1cc2c(s1)c1cnn(Cc3ccccc3F)c(=O)c1n2C	·	·	·	1.0%	-23.4%	1.0%
COCC(C)NS(=O)(=O)c1ccc(NC(=O)c2ccccn2)cc1 (stereo not given)	31.0*	27.3%	10.8*	?	-17.1%	-1.9%
Cc1cc(O)c(C(=O)/C=C/c2ccc(C(C)C)cc2)c(=O)o1	66.3*	77.9%	52.7*	-5.4%	12.6µM*	1.1%
Oc1[nH]c2ccccc2c1N=Nc1ccccc1Cl	·	8.1%	·	·	·	·
CC(C)C[C@@]12C(=O)N(c3cccc(Br)c3)C(=O)N1[C@H](c1ccc(Cl)cc1)[C@@H]1C(=O)N(C3CCCCC3)C(=O)[C@@H]12	·	8.1%	·	?	-22.2%	0.0%
O=C(Nc1ccc(N2CCOCC2)cc1)C1=NN(c2ccccc2)C(=O)CC1	·	?	·	-4.4%	18.8%	-1.0%
Cc1cc(-n2cnnn2)ccc1C(C)C	32.8	5.4%	23.4*	?	-4.1%	-7.2%
CC(=O)N1CCN(c2ccc(NC(=O)c3cccc(F)c3)cc2)CC1	·	-0.9%	·	·	·	·
FC(F)(F)c1ccc(CN2C[C@@H]3C(c4ccc(C(F)(F)F)cc4)C4(c5cccnc5)CC3(C4)[C@H]2c2ccccc2)cc1 (stereo not given in full)	2.6	4.5%	-2.9	-3.8%	-24.2%	0.8%
O=C1c2ccccc2C(=O)N1c1ccccc1	·	13.5%	·	·	·	·
COc1ccc(Cl)cc1NC(=O)CSc1nc(=O)[nH]c2c1CCC2	-4.5	·	-9.1	0.7%	·	·
O=C(c1ccccc1)N1CCCCC(Sc2nnc3ccccn23)C1=O (stereo not given)	-11.5	22.0%	-5.8	-11.9%	-10.3%	3.0%
CC(=O)c1ccc(OCC(O)CN2CCN(CCN3C(=O)c4cccc5cccc(c45)C3=O)CC2)cc1 (stereo not given)	-1.7	-10.7%[11.6 µM]	-2.5	-4.9%	163.7%	8.8%
CCOC(=O)c1ccc(NC(=O)N2CCN(Cc3ccccc3)CC2)cc1	7.3	-14.3%	14.8*	-0.6%	51.8%	-0.7%
SMILES	Shiga toxin inh	AMA1-RON2 inh	Cycloheximide cs	AmpC detergent	AmpC inh no detg	SARS PLpro yeast
C/C(=N\S(=O)(=O)c1ccc(C)cc1)NC(=S)Nc1ccc(C)cc1	118.1*	-4.0%	40.5*	-1.4%	-24.2%	-0.5%
CCNC(=O)C1(C)CCCN(C(=O)c2nc3ccccc3s2)C1 (stereo not given)	·	5.1%	·	·	·	·
CC(C)CNS(=O)(=O)c1ccc(CCC(=O)N2CCCC2)cc1	-5.4	23.5%	-1.5	7.2%	4.0%	2.0%
COc1ccc(OCCn2c(=O)sc3ccccc32)cc1	80.6*	-2.7%	24.6*	1.5%	-24.3%	-1.7%
O=C(NCc1ccccc1)c1c[nH]c2cc3c(cc2c1=O)OCCO3	30.2*	7.2%	36.8*	0.2%	-19.1%	-15.8%
COc1ccc(C(=O)/C=C/Nc2ccccn2)c(OC)c1	57.3*	-3.1%	52.0*	-11.3%	0.4%	-3.1%
Cc1cccc(OCCSc2ncnc3nc[nH]c23)c1	20.6	16.5%	14.8*	-4.8%	-7.6%	-17.5%
Cc1ccc(-c2nn(Cc3ccccc3)cc2C=O)cc1	54.6*	4.3%	85.4*	-9.3%	-12.0%	-39.3%
COc1ccc(-c2nnc(SCC(=O)NC3CCCCC3)nc2-c2ccc(OC)cc2)cc1	·	·	·	7.9%	·	·
COc1cccc(CNC(=O)C2(C)CCCN2C(=O)C(C)C)c1 (stereo not given)	·	0.3%	·	·	·	·
Nc1ccc(N2CCN(c3ccccc3)CC2)c(F)c1	57.4*	-28.3%	14.4*	-5.8%	-18.1%	0.1%
COc1ccc(S(=O)(=O)N/N=C(/C)c2ccco2)cc1	130.2*	13.2%	55.6*	-4.9%	18.4%	6.8%
O=C(Nc1cc2cc([N+](=O)[O-])ccc2oc1=O)c1cccs1	52.3*	·	27.7*	7.0%	-12.6%	1.8%
NS(=O)(=O)c1ccc(NC(=O)COc2cccc3ccccc23)cc1	-6.4	-1.4%	-3.0	0.5%	12.6µM*	0.9%
CCOC(=O)N/N=C/C=C/c1ccccc1[N+](=O)[O-]	73.4*	10.5%	21.8*	3.8%	-15.3%	1.4%
O=C(CN1CCOCC1)N/N=C/C(Br)=C\c1ccccc1	16.9	-2.3%	12.0	-0.2%	-4.7%	-3.5%
O=C(CSc1ncccn1)c1ccccc1Br	35.3*	2.1%	25.9*	?	-19.3%	-1.7%
O=C(COc1ccc(Cl)cc1)Nc1ccc(Cc2ccncc2)cc1	-4.4	-6.0%	-1.7	-4.6%	-2.6%	-29.6%
COc1ccc(CCNC(=O)C2CCN(C(=O)c3ccc(Cl)cc3)CC2)cc1	-31.7	-11.5%	-2.0	1.7%	43.9%	-4.6%
Cc1cc(NC(=O)CSc2n[nH]c(-c3ccccc3Br)n2)no1	·	2.8%	·	·	-38.9%	-4.1%
CCCn1c(SCC(=O)Nc2nc3c(s2)CCCC3)nc2c1c(=O)n(C)c(=O)n2C	-1.6	-13.3%	-3.7	?	-3.4%	1.2%
CSc1nc(-c2ccccc2)nc(N)c1C(C)=O	8.4	·	14.0	2.6%	-21.5%	12.4%
CCCN1CCC(=O)N([C@H](CSc2ccc(OC)cc2)Cc2ccccc2)CC1	-6.0	-5.2%	-1.4	-8.9%	173.7%	4.2%
O=C(CC12CCC(CC1)C2)NCc1ccc2c(c1)OCO2	43.9*	-4.1%	25.6*	6.7%	-10.5%	-3.8%
